# Assay outcomes: PubChem BioAssay, National Center for Advancing Translational Sciences (NCATS)
# PLK1 PBD inh: qHTS for Inhibitors of PLK1-PDB (polo-like kinase 1 - polo-box domain): Primary Screen | Serine/threonine-protein kinase PLK1 (Homo sapiens), P53350 | Plk1 PBD binding of FITC phosphopeptide, fluorescence polarization | Potency, µM, inactives show max response, negative = inhibition, most hits filed as inhibitors | hit rate 2.8% among 360,000; note: series mostly up to about 57 µM; % is set by controls: 0 for no effect and ±100 for the full control effect; nearly all actives have a fitted effect of over 65% in size
# Tb PFK inh-1: qHTS Assay to Find Inhibitors of T. brucei phosphofructokinase. T. brucei PFK, ADP-Glo luminescence. AID 485367, 2010. Potency, µM (top dose mostly 57.5 µM), for inactives: at the top dose activity, negative = inhibition, actives largely listed as inhibitors. ATP-dependent 6-phosphofructokinase (Trypanosoma brucei brucei), O15648. hit rate 0.17% among 330,000;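 note: 0% = uninhibited 1x PFK enzyme wells and -100% = no-enzyme wells; nearly all actives have a fitted effect of over 60% in size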
#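 Activity is normalized to no-enzyme wells (full inhibition) and 1.25 nM enzyme wells (no inhibition). Reaction: 0.5 mM F6P, 0.1 mM ATP, 45 min RT, ADP-Glo luminescence; concentration-response curves fitted and classed by quality.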
# VDR inhibitor: Inhibitors of the vitamin D receptor (VDR): qHTS; Vitamin D3 receptor (Homo sapiens), P11473; VDR-SRC2-3 peptide fluorescence polarization, 2 h; Potency, µM, for inactives: max response, negative = inhibition, actives largely listed as inhibitors; hit rate 0.93% among 400,000; AID 504847, 2011; note: % is set by controls: 0 for no effect and ±100 for the full control effect
# Target sequence (P11473 whole entry, looked up): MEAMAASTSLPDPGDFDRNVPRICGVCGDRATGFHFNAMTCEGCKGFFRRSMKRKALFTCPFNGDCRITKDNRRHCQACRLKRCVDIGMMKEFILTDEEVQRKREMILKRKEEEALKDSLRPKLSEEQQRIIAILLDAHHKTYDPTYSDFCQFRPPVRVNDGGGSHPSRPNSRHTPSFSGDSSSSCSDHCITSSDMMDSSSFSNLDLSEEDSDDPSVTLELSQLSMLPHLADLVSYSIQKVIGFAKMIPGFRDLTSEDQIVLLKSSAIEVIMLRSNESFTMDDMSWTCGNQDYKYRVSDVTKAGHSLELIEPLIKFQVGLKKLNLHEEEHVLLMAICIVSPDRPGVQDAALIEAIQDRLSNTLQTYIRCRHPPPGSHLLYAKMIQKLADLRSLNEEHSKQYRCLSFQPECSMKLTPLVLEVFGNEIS
#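 Signal is fluorescence polarization, reporting how far test compounds block the interaction of VDR with the SRC2-3 coregulator peptide after a 2 h room-temperature incubation.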
# BRCA1 expr act: qHTS Assay to Identify Small Molecule Activators of BRCA1 Expression. MCF7-BRCA1-FFLuc reporter, luminescence, 48 h; response scale: scaled: vehicle 0%, 10 µM genistein 100%. Potency, µM (series often up to 46.1 µM), for the others: at the top dose activation, most hits filed as activators. hit rate 1.1% among 380,000. AID 624202, 2012; note: nearly all actives have a fitted effect of over 80% in size
#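 Reporter cells (MCF7, BRCA1 promoter-firefly luciferase) received library compounds across a concentration series for 48 h. End-point luminescence was measured and concentration-effect curves derived after normalization.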
# Tb PFK KinaseGlo: Tb PFK orthogonal confirmatory assay using ATP depletion (Kinase-Glo Plus) as an alternative measure of Tb PFK activity: Hit Validation | shares compounds with Tb PFK inh-1 | hit rate 47% among 1,100 | Potency, µM (series often up to 57.5 µM), for the others: top-dose inhibition | AID 504636, 2011 | Tb PFK enzyme, ATP depletion, Kinase-Glo Plus luminescence; calls by dose curve; note: nearly all actives have a fitted effect of over 60% in size
# Tb PFK inh-2: Inhibitors of T. brucei phosphofructokinase: Hit Validation | purified T. brucei PFK, ADP-Glo luminescence, 45 min | AID 504637, 2011 | hit rate 41% among 1,100 | Potency, µM (series often up to 57.5 µM), inactives show top-dose activity change, negative = inhibition, actives largely listed as inhibitors | shares compounds with Tb PFK inh-1;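 note: plate controls were full PFK enzyme control for no effect and no enzyme control for full effect; nearly all actives have a fitted effect of over 60% in size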
# The depositor's hits bear a star; ? = inconclusive; / = no result given. Shown are actives, neighbours in structure and some others; about 3.9% of the full set was active somewhere. Unless noted, calls come from the whole dose curve; as a rule, active = well fitted curve in the direction sought with a large enough effect; inconclusive = small, poorly fitted or top-dose-only effect, or another doubt; inactive = no such curve, though single readings can be large; an effect the other way counts as inactive or inconclusive. Potency is the fitted concentration of half-maximal effect.
SMILES,PLK1 PBD inh,Tb PFK inh-1,VDR inhibitor,BRCA1 expr act,Tb PFK KinaseGlo,Tb PFK inh-2
N#Cc1ccc2ccn(CC(=O)NCc3ccccc3)c2c1,-5%,?,-5%,-80%,?,21µM*
O=C1CN=C(c2ccccc2Cl)c2cc(Cl)ccc2N1Cc1cccc(Cl)c1,/,/,17%,/,/,/
Clc1ccc(CN2C3=NCCN3c3ccccc32)cc1,2%,24µM*,1%,-48%,21µM*,27µM*
O=C(CCNc1ccc(Cl)c(C(F)(F)F)c1)c1ccco1,-16%,?,-7%,-18%,?,?
COc1ccc(-c2nc(CN3C(=O)CN=C(c4ccccc4Cl)c4cc(Cl)ccc43)c(C)o2)cc1OC,/,/,4%,/,/,/
Cc1c(C(=O)OCc2ccccc2)[nH]c2c1C(=O)CC(c1ccco1)C2 (centres undefined),?,?,-27%,-35%,?,?
CCOC(=O)[C@]12Cc3cc(OC)ccc3[C@H]1N(C1CCCCC1)C(=O)c1cc(OC)ccc12,?,/,/,-72%,/,/
CC(=O)Nc1ccc([As](=O)(O)c2ccc([N+](=O)[O-])cc2)cc1,-10%,-2%,16%,0%,/,/
Cc1[nH]c2ccccc2c1C(=O)CN1C(=O)C(=O)N(Cc2ccco2)C1=O,-4%,?,-6%,12%,-28%,?
Cc1ccccc1-c1cncnc1NCCc1cnc[nH]1,/,/,-11%,/,/,/
COc1cc(SSc2cc(OC)cc([N+](=O)[O-])c2N)c(N)c([N+](=O)[O-])c1,0.67µM*,3.4µM*,7.9µM*,-42%,2.4µM*,2.7µM*
N#CCCn1cc(C(=O)Nc2ccccc2Cl)c(-c2ccc([N+](=O)[O-])cc2)n1,-4%,1%,-3%,-16%,/,/
Cc1c(C(=O)c2ccc3ccccc3c2)c2cccc3c2n1[C@H](CN1CCOCC1)CO3,/,/,-2%,/,/,/
CC(NC(=O)CCl)c1ccc(Cl)c(Cl)c1 (centres undefined),-16%,19µM*,-14%,-58%,21µM*,24µM*
Nc1ncccc1OCc1ccc(Cl)c(Cl)c1,-2%,13µM*,5%,?,5.4µM*,17µM*
O=S(=O)(Nc1ccc(Cl)cc1)c1ccc(N2CCOCC2)c(NC(=S)NCCN2CCOCC2)c1,1.7µM*,?,?,-14%,7.6µM*,13µM*
O=C(Nc1ccc(Cl)cc1)Nc1nccs1,-3%,-9%,-9%,-34%,/,/
Cc1cccc(-n2c(/C=C/c3c[nH]c4ccccc34)nc3ccccc3c2=O)c1,/,/,2%,/,/,/
CC1(C)C(=O)Nc2ccccc2N1C(=O)COC(=O)Cc1ccc(Cl)c(Cl)c1,-8%,24µM*,-16%,-9%,?,?
C=CCN1CC[C@]23c4c5ccc(O)c4O[C@@H]2/C(=N/N=C2\CC[C@@]4(O)C6Cc7ccc(O)c8c7[C@@]4(CCN6CC=C)[C@@H]2O8)CC[C@@]3(O)C1C5,/,/,1%,/,/,/
CN1[C@@H]2CC[C@H]1CC(OC(c1ccc(F)cc1)c1ccc(F)cc1)C2 (some centres undefined),/,/,-17%,/,/,/
Fc1ccc(NC(=S)Nc2ccc(F)c(Cl)c2)cc1Cl,?,?,-17%,-43%,?,-30%
Cc1ccc(/C=C2/NC(=O)N(c3ccccc3)C2=O)o1,-9%,?,?,7.9µM*,?,?
CC(C)CN1CCCC2(CCN(C(=O)Oc3ccccc3)CC2)C1,/,/,-16%,/,/,/
O=C1/C(=C/c2ccc(O)c(O)c2)Oc2cc(O)ccc21,25%,?,-11%,?,-29%,?
SMILES,PLK1 PBD inh,Tb PFK inh-1,VDR inhibitor,BRCA1 expr act,Tb PFK KinaseGlo,Tb PFK inh-2
Cc1cc(N(CCCl)CCCl)ccc1C=NNC(=O)c1cccnc1,-7%,/,5%,-14%,/,/
Brc1ccc(CN2C3=NCCCN3c3ccccc32)cc1,?,?,-14%,-24%,27µM*,?
CC/C(=N/Nc1cccc(Cl)c1)c1cnnc(SC)n1,-12%,?,-9%,-5%,?,?
O=C(Oc1ccccc1)N1CCC2(CCN(Cc3nccs3)CC2)CC1,/,/,8%,/,/,/
C/C(=N\NC(=O)CNc1cccc(Cl)c1C)C1CC1,8%,21µM*,-1%,-15%,?,?
O=C(Nc1ccc(Cl)cc1)Nc1cccnc1,-9%,17µM*,9%,?,?,?
CC(=O)CSc1nnc(Cc2ccc([N+](=O)[O-])cc2)o1,-2%,?,-8%,1%,?,-25%
CC(C)(C)C(O)C(Cc1ccc(Cl)cc1Cl)n1cncn1 (centres undefined),/,/,9%,/,/,/
CC(C)C[C@H](NC(=O)[C@H](Cc1ccccc1)NC(=O)CNC(=O)CNC(=O)[C@@H](N)Cc1ccc(O)cc1)C(=O)N[C@@H](CCCN=C(N)N)C(=O)N[C@@H](CCCCN)C(=O)N[C@@H](Cc1ccc(O)cc1)C(=O)N1CCC[C@H]1C(=O)N[C@@H](CCCCN)C(=O)O,/,/,-2%,/,/,/
Cc1ccc(N2C(=O)NC(=O)/C(=C\c3ccsc3)C2=O)cc1C,/,-2%,/,/,/,/
Cc1ccc(C)c(OCC(=O)N2CCN(Cc3ccc4c(c3)OCO4)CC2)c1,4%,2%,-12%,-7%,/,/
O=C1CC(=O)N(c2ccccc2F)C(=O)N1,?,-2%,-24%,-11%,/,/
Oc1ccc(/C=N/NC(=S)Nc2cccnc2)c(O)c1O,6.7µM*,?,50µM*,-39%,3µM*,7.6µM*
Cc1nn(C(C)(C)C)c(C)c1/C=N/OC(=O)Nc1ccc(Cl)cc1,-15%,1%,10%,-71%,/,/
C=C1Nc2ccccc2C(=O)N1c1ccccc1C,/,/,2%,/,/,/
O[C@H]1CCCC[C@H]1N1CCC(c2ccccc2)CC1,/,/,11%,/,/,/
COc1ccc2nc(NC(=O)c3ccccc3O)sc2c1,-12%,?,4%,?,-30%,?
CC/C=C\C/C=C\C/C=C\C/C=C\C/C=C\CCCC(=O)NCCc1ccc(O)c(O)c1,/,/,-15%,/,/,/
O=c1cc(-c2ccc(O)c(O)c2)oc2cc(O[C@@H]3O[C@H](CO)[C@@H](O)[C@H](O)[C@H]3O)cc(O)c12,-5%,?,-3%,?,?,?
